From the supplement of paper PMC12297408
Where a name gives a salt, the structure may show the parent alone. Out of some 1,300 compounds screened, about 40 (3%) showed activity. Many of the other results were omitted from the sample, so actives are more common in it than they were. A number with no mark means an inactive call.

Test system: Plasmodium falciparum NF54/iGP1_RE9H ulg8 stage V gametocytes
Assay: gametocyte viability (luciferase signal relative to DMSO control) (% of DMSO control); higher = less gametocytocidal activity, active = 50 or less
Conditions: exposure time: 72 h
Outline: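 In 96-well plates holding nanolitre spots of compound (10 mM DMSO stocks), NF54/iGP1_RE9Hulg8 stage V gametocytes from day 12 were added at ~2.5% gametocytemia and 3% hematocrit in medium with 0.5% Albumax II, giving single wells at 10 µM or 1 µM. Incubation lasted 72 h at 37 °C. Each 90 µl sample then received 10 µl D-luciferin (30 mg/ml) before luminescence reading on an IVIS Lumina II, and viability was normalized to the mean of DMSO vehicle wells on the same plate.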

Structure (SMILES) | gametocyte viability (concentration: 1 µM) | gametocyte viability (concentration: 10 µM)
Cc1cc(NC(=O)C2=C(O)c3ccccc3S(=O)(=O)N2C)no1 [Isoxicam] | 82.8 | 81.8
Cc1cc(C(C)(C)CC(C)(C)C)ccc1OCCOCC[N+](C)(C)Cc1ccccc1 [Methyl benzethonium chloride] | 88.6 | 6.6 (active)
Cn1nnc2c(C(N)=O)ncn2c1=O [Temozolomide] | 86.9 | 88.1
O=C1c2c(O)cccc2Cc2cccc(O)c21 [Anthralin] | 89.3 | 86.9
COc1cccc2c1C(=O)c1c(O)c3c(c(O)c1C2=O)C[C@@](O)(C(=O)CO)C[C@@H]3O[C@H]1C[C@H](N)[C@H](O)[C@H](C)O1 [Doxorubicin hydrochloride] | 64.5 | 19 (active)
CCCC1C(=O)N2C(N(C)C)=Nc3ccc(C)cc3N2C1=O (configuration not stated) [Azapropazone] | 89.5 | 87.5
CC(C)(Oc1ccc(CCNC(=O)c2ccc(Cl)cc2)cc1)C(=O)O [Bezafibrate] | 98.6 | 97
CCCc1nn(C)c2c(=O)[nH]c(-c3cc(S(=O)(=O)N4CCN(C)CC4)ccc3OCC)nc12 [Sildenafil] | 90.3 | 70.6
CN1CCN(C(c2ccccc2)c2ccc(Cl)cc2)CC1 (configuration not stated) [Chlorcyclizine hydrochloride] | 96.9 | 91.7
COCCCOc1ccnc(C[S+]([O-])c2nc3ccccc3[nH]2)c1C (configuration not stated) [Rabeprazole Sodium salt] | 83.8 | 80.3
C[C@H]1O[C@H](O[C@H]2[C@H](O)[C@@H](O)[C@@H](O[C@@H]([C@H](O)[C@@H](O)C=O)[C@H](O)CO)O[C@@H]2CO)[C@H](O)[C@@H](O)[C@@H]1N[C@H]1C=C(CO)[C@@H](O)[C@H](O)[C@H]1O [Acarbose] | 80.6 | 83.5
CC(C)(S)[C@@H](N)C(=O)O [Penicillamine] | 92.4 | 93.1
COC1=C(OC)C(=O)C(CCCCCCCCCCO)=C(C)C1=O [Idebenone] | 88 | 86.8
Nc1c2ccccc2nc2ccccc12 [Aminacrine] | 85.8 | 81.4
Cc1cc(C(C)(C)C)c(O)c(C)c1CC1=NCCN1 [Oxymetazoline hydrochloride] | 89.6 | 90.7
CC1(O)CCOC(=O)C1 (configuration not stated) [Mevalonic-D, L acid lactone] | 86.7 | 93.8
O=C1NCCN1CCN1CCC(c2cn(-c3ccc(F)cc3)c3ccc(Cl)cc23)CC1 [Sertindole] | 97.7 | 82.3
Nc1ccc(S(=O)(=O)Nc2nccs2)cc1 [Sulfathiazole] | 96.7 | 91.9
COc1cc(-c2ccc(N=Nc3ccc4c(S(=O)(=O)O)cc(S(=O)(=O)O)c(N)c4c3O)c(OC)c2)ccc1N=Nc1ccc2c(S(=O)(=O)O)cc(S(=O)(=O)O)c(N)c2c1O [Chicago sky blue 6B] | 80.1 | 82.1

Structure (SMILES) | gametocyte viability (concentration: 1 µM) | gametocyte viability (concentration: 10 µM)
CN1C(=O)OC(C)(C)C1=O [Trimethadione] | 82.9 | 88.6
CN(Cc1cnc2nc(N)nc(N)c2n1)c1ccc(C(=O)N[C@@H](CCC(=O)O)C(=O)O)cc1 [Methotrexate] | 91.4 | 87.9
COCCc1ccc(OCC(O)CNC(C)C)cc1 (racemic) [Metoprolol-(+,-) (+)-tartrate salt] | 94 | 94
CN1CCc2c(c3ccccc3n2Cc2ccccc2)C1 [Mebhydroline 1,5-naphtalenedisulfonate] | 88.8 | 83.3
N#Cc1cc(NC(=O)C(=O)O)c(Cl)c(NC(=O)C(=O)O)c1 [Lodoxamide] | 91.8 | 102
C[C@@H](O)[C@H]1C(=O)N2C(C(=O)O)=C(SCCNC=N)C[C@H]12 [Imipenem] | 88.8 | 87.5
Cc1cccn2c(=O)c(-c3nnn[nH]3)cnc12 [Pemirolast potassium] | 80.6 | 84.7
CC(C)c1ccc2oc3nc(N)c(C(=O)O)cc3c(=O)c2c1 [Amlexanox] | 80 | 81.5
CN1CCN2c3ncccc3Cc3ccccc3C2C1 (configuration not stated) [Mirtazapine] | 79.6 | 77.4
CN(Cc1cnc2nc(N)nc(N)c2n1)c1ccc(C(=O)N[C@@H](CCC(=O)O)C(=O)O)cc1 (racemic) [Amethopterin (R,S)] | 80.3 | 83.6
CC(C)(C)NC(=O)[C@@H]1C[C@@H]2CCCC[C@@H]2CN1C[C@@H](O)[C@H](Cc1ccccc1)NC(=O)[C@H](CC(N)=O)NC(=O)c1ccc2ccccc2n1 [Saquinavir mesylate] | 82.4 | 78.9
CC(C)(Sc1cc(C(C)(C)C)c(O)c(C(C)(C)C)c1)Sc1cc(C(C)(C)C)c(O)c(C(C)(C)C)c1 [Probucol] | 84.2 | 85.2
CC(=O)Oc1cc(C(F)(F)F)ccc1C(=O)O [Triflusal] | 82.3 | 87.1
CN(N=O)C(=O)N[C@H]1C(O)O[C@H](CO)[C@@H](O)[C@@H]1O (mixture of isomers) [Streptozotocin] | 84.7 | 92.1
CC(C)NCC(O)c1ccc(NS(C)(=O)=O)cc1 (configuration not stated) [Sotalol hydrochloride] | 83.1 | 92.1
C=C1/C(=C\C=C2/CCC[C@]3(C)[C@@H]([C@H](C)/C=C/[C@@H](O)C4CC4)CC[C@@H]23)C[C@@H](O)C[C@@H]1O [Calcipotriene] | 79.2 | 64.3
COc1cc(C(=O)OCCCN2CCCN(CCCOC(=O)c3cc(OC)c(OC)c(OC)c3)CC2)cc(OC)c1OC [Dilazep dihydrochloride] | 85.4 | 94.7
CN(C)c1ccc(O)c2c1C[C@H]1C[C@H]3[C@H](N(C)C)C(=O)C(C(N)=O)=C(O)[C@@]3(O)C(=O)C1=C2O [Minocycline hydrochloride] | 83.1 | 83.3
C[N+](C)(CCOc1ccccc1)Cc1ccccc1.O=C([O-])c1cc2ccccc2cc1O [Bephenium hydroxynaphthoate] | 87.3 | 89.9

Structure (SMILES) | gametocyte viability (concentration: 1 µM) | gametocyte viability (concentration: 10 µM)
CC(C)(C)NC(=O)[C@@H]1CN(Cc2cccnc2)CCN1C[C@@H](O)C[C@@H](Cc1ccccc1)C(=O)N[C@H]1c2ccccc2C[C@H]1O [Indinavir sulfate] | 67 | 40 (active)
Nc1ccccc1S(N)(=O)=O [2-Aminobenzenesulfonamide] | 98 | 95.8
Cc1c(N(C)C)c(=O)n(-c2ccccc2)n1C [Amidopyrine] | 99 | 95.3
O=c1[nH]c(=O)n(C2CCCO2)cc1F (configuration not stated) [Tegafur] | 82.6 | 82.6
N=C(N=C(N)N)N1CCOCC1 [Moroxidine hydrochloride] | 83.9 | 87.9
O=C1c2c(O)ccc(O)c2C(=O)c2c(NCCNCCO)ccc(NCCNCCO)c21 [Mitoxantrone dihydrochloride] | 86.2 | 12.9 (active)
O=C1OC(CN2CCOCC2)CN1/N=C/c1ccc([N+](=O)[O-])o1 (configuration not stated) [Furaltadone hydrochloride] | 89.7 | 93.4
CCCCCCCCCCCCCCCC[N+](C)(C)CCN(Cc1ccc(OC)cc1)c1ncccn1 [Thonzonium bromide] | 77 | 1.76 (active)
COc1cc2ncnc(Nc3ccc(F)c(Cl)c3)c2cc1OCCCN1CCOCC1 [Gefitinib] | 95.8 | 85.9
CC(=O)OCC(=O)[C@@]12OC3(CCCC3)O[C@@H]1C[C@H]1[C@@H]3CCC4=CC(=O)C=C[C@]4(C)[C@@]3(F)[C@@H](O)C[C@@]12C [Amcinonide] | 93.1 | 92.1
CC1=C(CC(=O)O)c2cc(F)ccc2/C1=C\c1ccc([S+](C)[O-])cc1 (configuration not stated) [Sulindac] | 88.6 | 82.7
CNC1(C)C2CCC(C2)C1(C)C (configuration not stated) [Mecamylamine hydrochloride] | 93.8 | 94.3
O=C1CC[C@@H](C(=O)N2CSC[C@H]2C(=O)O)N1 [Pidotimod] | 83.8 | 81.2
N=C(NCCCCCCNC(=N)NC(=N)Nc1ccc(Cl)cc1)NC(=N)Nc1ccc(Cl)cc1 [Chlorhexidine] | 92.1 | 1.08 (active)
CCCCC1C(=O)N(c2ccccc2)N(c2ccccc2)C1=O [Phenylbutazone] | 91 | 85.4
CCN1CCN(C(=O)N[C@@H](C(=O)N[C@@H]2C(=O)N3C(C(=O)O)=C(CSc4nnnn4C)CS[C@H]23)c2ccc(O)cc2)C(=O)C1=O [Cefoperazone dihydrate] | 79.3 | 83.8
Nc1ccc(/N=N/c2ccccc2)c(N)n1 [Phenazopyridine hydrochloride] | 88.3 | 48.1 (active)
N=c1nc(N2CCCCC2)cc(N)n1O [Minoxidil] | 102 | 96
